# Laboratory results from the supplement of paper PMC10849652.
# About 7,900 targets were measured; listed, in parts, are those with a hit and a random draw of the rest. About 0.6% of all pairs of compound and target were hits. Values without a mark were called inactive.
# Columns and labels:
# Test in all cases: log2 fold change, soluble protein after heating vs DMSO (PISA); higher = thermal stabilisation; K562 cells, 10 uM, 30 min; active = over 0.2 and 3.5 SD of the protein, either way, in both replicates (recomputed)
# [1] = compound: CC[C@@H]1C(=O)N(C)c2cnc(Nc3ccc(C(=O)NC4CCN(C)CC4)cc3OC)nc2N1C1CCCC1
# Method in brief: (§1)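 Values are thermal stability changes relative to control samples and are taken from duplicates. They are stated as log2 fold changes. Before quantification by TMTpro 16plex LC-MS/MS with equalised channel sums, K562 cells at 2×10^6 cells/mL were treated with 10 μM compound for 30 min, heated in aliquots for 3 min across 48°C-58°C, pooled, extracted in PBS with 0.5% NP-40 at 4°C, and centrifuged at 21,000xg for 90 min to give the soluble supernatant.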
# volasertib = compound: CC[C@@H]1C(=O)N(C)c2cnc(Nc3ccc(C(=O)N[C@H]4CC[C@H](N5CCN(CC6CC6)CC5)CC4)cc3OC)nc2N1C(C)C [volasertib]
# Method in brief: as §1
# [2] = compound: CC[C@H](C)N1C=C(C2=C(C=C(C=C21)C3=CN=C(C=C3)N4CCNCC4)C(=O)NCC5=C(C=C(NC5=O)C)C)C
# Method in brief: as §1
# epoxomicin = compound: CC[C@H](C)[C@@H](C(=O)N[C@@H]([C@@H](C)O)C(=O)N[C@@H](CC(C)C)C(=O)[C@]1(CO1)C)NC(=O)[C@H]([C@@H](C)CC)N(C)C(=O)C [epoxomicin]
# Method in brief: as §1
# [3] = compound: CCn1c(C(=O)N(C2CC2)C2CC2)cc2c3c(ncn3C)c(Nc3cc(C)n(C)n3)nc21
# Method in brief: as §1
# [4] = compound: CCn1cc(-c2ccnc3[nH]c(-c4cccc(CN(C)C)c4)cc23)c(-c2ccc(NC(=O)N(C)C)cc2)n1
# Method in brief: as §1
# [5] = compound: CN(C)CC(=O)Nc1ccc2[nH]c(=O)c3ccccc3c2c1
# Method in brief: as §1
# rosiglitazone = compound: CN(CCOC1=CC=C(C=C1)C[C@H]2C(=O)NC(=O)S2)C3=CC=CC=N3 (racemic) [rosiglitazone]
# Method in brief: as §1
# [6] = compound: CN1C2=C(C3=C1C(=O)N(N=C3)CC4=CC(=CC=C4)N)SC(=C2)S(=O)C
# Method in brief: as §1
# [7] = compound: CN1CCC(CNc2ccc3ncc(-c4cccc(OC(F)(F)F)c4)n3n2)CC1
# Method in brief: as §1
# saracatinib = compound: CN1CCN(CCOc2cc(OC3CCOCC3)c3c(Nc4c(Cl)ccc5c4OCO5)ncnc3c2)CC1 [saracatinib]
# Method in brief: as §1
# sotrastaurin = compound: CN1CCN(c2nc(C3=C(c4c[nH]c5ccccc45)C(=O)NC3=O)c3ccccc3n2)CC1 [sotrastaurin]
# Method in brief: as §1
# alvocidib = compound: CN1CC[C@H](c2c(O)cc(O)c3c(=O)cc(-c4ccccc4Cl)oc23)[C@H](O)C1 [alvocidib]
# Method in brief: as §1
# Tubastatin A = compound: CN1CCc2c(c3ccccc3n2Cc2ccc(C(=O)NO)cc2)C1 [Tubastatin A]
# Method in brief: as §1
# [8] = compound: CNC(=O)C1=CC=CC=C1NC2=NC(=NC=C2Cl)NC3=C(C=C(C=C3)N4CCOCC4)OC
# Method in brief: as §1
# defactinib = compound: CNC(=O)c1ccc(Nc2ncc(C(F)(F)F)c(NCc3nccnc3N(C)S(C)(=O)=O)n2)cc1 [defactinib]
# Method in brief: as §1
# rucaparib = compound: CNCc1ccc(-c2[nH]c3cc(F)cc4c3c2CCNC4=O)cc1 [rucaparib]
# Method in brief: as §1
# [9] = compound: CNc1nc(-c2ccc3c(N)n[nH]c3c2)cc(N2C[C@@H](C(=O)NC3CCCCC3)CC[C@H]2C)n1
# Method in brief: as §1
# encorafenib = compound: COC(=O)N[C@@H](C)CNc1nccc(-c2cn(C(C)C)nc2-c2cc(Cl)cc(NS(C)(=O)=O)c2F)n1 [encorafenib]
# Method in brief: as §1
# [10] = compound: COC(=O)[C@H](CCSC)NC(=O)C1=C(C=C(C=C1)NC[C@H](CS)N)C2=CC=CC=C2
# Method in brief: as §1
# UniProt Q92560, sequence (Q92560 whole entry, looked up): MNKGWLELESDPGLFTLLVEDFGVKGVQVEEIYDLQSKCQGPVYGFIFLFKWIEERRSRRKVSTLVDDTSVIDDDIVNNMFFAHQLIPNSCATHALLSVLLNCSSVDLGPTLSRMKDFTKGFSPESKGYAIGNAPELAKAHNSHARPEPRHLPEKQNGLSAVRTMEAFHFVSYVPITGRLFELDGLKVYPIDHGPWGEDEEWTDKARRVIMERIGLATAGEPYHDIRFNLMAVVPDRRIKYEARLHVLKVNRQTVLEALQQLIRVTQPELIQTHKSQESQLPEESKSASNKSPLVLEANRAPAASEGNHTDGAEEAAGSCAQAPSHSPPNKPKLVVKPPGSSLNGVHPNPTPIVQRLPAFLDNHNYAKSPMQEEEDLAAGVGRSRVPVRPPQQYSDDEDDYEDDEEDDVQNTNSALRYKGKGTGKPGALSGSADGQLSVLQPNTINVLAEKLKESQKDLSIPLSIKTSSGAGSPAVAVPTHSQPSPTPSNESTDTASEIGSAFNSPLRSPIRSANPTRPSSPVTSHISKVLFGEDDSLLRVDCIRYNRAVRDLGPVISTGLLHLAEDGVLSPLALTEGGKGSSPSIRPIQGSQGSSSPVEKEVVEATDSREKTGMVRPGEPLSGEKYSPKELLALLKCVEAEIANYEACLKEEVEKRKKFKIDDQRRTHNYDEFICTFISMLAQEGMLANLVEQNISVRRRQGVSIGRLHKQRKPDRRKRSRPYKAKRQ
# UniProt O95433, sequence (O95433 whole entry, looked up): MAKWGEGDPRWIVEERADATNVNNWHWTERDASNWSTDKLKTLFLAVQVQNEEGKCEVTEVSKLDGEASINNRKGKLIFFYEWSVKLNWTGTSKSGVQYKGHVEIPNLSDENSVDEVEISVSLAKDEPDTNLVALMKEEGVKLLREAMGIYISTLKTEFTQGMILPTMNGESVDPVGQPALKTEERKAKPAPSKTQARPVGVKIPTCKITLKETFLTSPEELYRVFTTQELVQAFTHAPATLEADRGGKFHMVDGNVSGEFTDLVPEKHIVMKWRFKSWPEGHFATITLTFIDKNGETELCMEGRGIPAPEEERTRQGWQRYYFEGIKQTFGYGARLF
# UniProt P36405, sequence (P36405 whole entry, looked up): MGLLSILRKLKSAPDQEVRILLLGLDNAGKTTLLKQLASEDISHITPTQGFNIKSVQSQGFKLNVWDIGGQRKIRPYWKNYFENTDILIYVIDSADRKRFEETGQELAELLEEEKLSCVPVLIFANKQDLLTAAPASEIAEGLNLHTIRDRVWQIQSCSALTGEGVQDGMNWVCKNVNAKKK
# UniProt P40616, sequence (P40616 whole entry, looked up): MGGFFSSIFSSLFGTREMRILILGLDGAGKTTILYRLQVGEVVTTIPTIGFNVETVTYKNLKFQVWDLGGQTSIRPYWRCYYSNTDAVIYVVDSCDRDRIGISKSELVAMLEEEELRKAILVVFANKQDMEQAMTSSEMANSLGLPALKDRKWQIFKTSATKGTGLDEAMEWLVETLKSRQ
# UniProt Q9UII2, sequence (Q9UII2 whole entry, looked up): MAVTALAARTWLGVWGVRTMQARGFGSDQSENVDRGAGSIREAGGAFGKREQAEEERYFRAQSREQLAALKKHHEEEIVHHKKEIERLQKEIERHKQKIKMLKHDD
# UniProt P24666, sequence (P24666 whole entry, looked up): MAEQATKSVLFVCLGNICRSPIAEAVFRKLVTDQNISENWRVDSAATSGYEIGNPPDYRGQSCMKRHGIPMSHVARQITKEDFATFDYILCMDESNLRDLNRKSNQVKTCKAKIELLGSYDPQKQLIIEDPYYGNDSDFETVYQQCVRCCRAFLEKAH
# UniProt Q9NSY1, sequence (Q9NSY1 whole entry, looked up): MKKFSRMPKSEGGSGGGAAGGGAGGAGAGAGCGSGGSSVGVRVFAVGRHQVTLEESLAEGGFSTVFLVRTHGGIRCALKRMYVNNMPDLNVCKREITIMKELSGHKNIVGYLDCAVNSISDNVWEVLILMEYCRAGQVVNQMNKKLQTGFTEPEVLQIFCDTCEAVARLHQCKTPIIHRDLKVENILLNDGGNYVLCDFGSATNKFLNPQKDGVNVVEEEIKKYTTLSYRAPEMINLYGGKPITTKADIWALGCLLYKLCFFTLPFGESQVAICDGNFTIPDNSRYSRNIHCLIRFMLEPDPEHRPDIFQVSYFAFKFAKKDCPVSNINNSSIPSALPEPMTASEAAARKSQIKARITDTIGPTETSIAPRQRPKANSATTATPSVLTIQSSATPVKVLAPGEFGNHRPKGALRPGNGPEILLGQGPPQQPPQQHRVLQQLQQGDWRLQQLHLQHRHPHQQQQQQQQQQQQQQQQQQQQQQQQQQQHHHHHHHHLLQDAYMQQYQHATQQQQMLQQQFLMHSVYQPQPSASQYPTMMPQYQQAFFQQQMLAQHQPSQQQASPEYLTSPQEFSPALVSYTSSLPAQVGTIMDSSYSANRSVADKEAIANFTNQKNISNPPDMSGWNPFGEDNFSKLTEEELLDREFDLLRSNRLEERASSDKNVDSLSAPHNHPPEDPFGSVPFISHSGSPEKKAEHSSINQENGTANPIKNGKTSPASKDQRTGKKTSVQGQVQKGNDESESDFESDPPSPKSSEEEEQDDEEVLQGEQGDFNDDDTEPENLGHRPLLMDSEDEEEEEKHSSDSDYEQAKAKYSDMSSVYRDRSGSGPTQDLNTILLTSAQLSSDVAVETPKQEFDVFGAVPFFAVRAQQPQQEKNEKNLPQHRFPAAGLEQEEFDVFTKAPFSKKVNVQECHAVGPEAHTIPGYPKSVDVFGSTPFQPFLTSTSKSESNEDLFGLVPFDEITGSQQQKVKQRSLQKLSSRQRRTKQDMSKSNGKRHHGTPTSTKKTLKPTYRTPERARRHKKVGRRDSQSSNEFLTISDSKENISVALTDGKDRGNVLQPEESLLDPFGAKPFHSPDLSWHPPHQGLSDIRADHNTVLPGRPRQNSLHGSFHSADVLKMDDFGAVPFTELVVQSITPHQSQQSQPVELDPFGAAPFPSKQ
# UniProt Q99943, sequence (Q99943 whole entry, looked up): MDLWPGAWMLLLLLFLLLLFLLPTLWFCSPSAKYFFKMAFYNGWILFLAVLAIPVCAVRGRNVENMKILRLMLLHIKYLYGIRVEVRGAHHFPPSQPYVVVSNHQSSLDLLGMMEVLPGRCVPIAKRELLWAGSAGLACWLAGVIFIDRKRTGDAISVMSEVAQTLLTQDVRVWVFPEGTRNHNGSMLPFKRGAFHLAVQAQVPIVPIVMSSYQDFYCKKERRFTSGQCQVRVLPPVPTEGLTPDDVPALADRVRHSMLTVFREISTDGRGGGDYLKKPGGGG
# UniProt Q13685, sequence (Q13685 whole entry, looked up): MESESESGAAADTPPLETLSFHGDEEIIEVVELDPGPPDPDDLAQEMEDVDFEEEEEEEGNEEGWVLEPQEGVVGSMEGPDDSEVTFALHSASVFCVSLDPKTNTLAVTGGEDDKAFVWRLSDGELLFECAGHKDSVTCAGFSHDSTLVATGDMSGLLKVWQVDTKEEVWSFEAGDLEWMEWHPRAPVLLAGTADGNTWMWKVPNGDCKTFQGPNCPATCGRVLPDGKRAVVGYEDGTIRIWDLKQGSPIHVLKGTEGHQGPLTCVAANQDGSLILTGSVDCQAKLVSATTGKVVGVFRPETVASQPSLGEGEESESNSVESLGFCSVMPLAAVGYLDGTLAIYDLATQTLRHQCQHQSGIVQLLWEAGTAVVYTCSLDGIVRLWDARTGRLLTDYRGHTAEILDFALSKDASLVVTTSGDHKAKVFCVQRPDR
# UniProt P49189, sequence (P49189 whole entry, looked up): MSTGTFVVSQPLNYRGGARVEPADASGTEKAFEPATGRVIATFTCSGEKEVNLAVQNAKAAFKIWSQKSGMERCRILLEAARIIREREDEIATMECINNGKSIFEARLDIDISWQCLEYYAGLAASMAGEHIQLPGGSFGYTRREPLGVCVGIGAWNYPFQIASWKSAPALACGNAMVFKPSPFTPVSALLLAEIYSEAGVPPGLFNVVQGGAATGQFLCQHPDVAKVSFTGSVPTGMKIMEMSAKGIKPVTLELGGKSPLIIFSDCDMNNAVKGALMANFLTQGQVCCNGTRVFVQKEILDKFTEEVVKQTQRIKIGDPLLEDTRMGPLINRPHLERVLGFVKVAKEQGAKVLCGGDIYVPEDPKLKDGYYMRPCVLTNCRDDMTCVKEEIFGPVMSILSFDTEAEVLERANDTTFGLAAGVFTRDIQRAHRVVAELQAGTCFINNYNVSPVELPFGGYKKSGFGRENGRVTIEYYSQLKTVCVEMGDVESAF
# UniProt Q9BR61, sequence (Q9BR61 whole entry, looked up): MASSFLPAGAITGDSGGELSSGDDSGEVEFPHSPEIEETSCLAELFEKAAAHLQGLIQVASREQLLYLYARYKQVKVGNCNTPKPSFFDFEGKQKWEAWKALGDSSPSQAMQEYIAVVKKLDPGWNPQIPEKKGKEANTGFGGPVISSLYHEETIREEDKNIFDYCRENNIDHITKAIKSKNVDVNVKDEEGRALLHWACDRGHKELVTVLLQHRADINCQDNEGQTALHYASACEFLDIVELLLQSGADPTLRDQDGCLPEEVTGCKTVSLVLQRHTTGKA
# UniProt Q8N2F6, sequence (Q8N2F6 whole entry, looked up): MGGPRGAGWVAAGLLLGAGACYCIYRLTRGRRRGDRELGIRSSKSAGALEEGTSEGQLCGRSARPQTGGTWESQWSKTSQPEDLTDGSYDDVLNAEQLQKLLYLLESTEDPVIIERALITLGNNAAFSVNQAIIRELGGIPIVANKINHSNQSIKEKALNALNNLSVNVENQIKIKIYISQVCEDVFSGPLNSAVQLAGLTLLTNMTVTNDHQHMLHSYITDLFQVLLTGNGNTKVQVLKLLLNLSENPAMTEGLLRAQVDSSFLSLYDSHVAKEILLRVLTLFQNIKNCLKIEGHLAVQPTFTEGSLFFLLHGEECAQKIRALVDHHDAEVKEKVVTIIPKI
Target,log2 fold change [1],log2 fold change (volasertib),log2 fold change [2],log2 fold change (epoxomicin),log2 fold change [3],log2 fold change [4],log2 fold change [5],log2 fold change (rosiglitazone),log2 fold change [6],log2 fold change [7],log2 fold change (saracatinib),log2 fold change (sotrastaurin),log2 fold change (alvocidib),log2 fold change (Tubastatin A),log2 fold change [8],log2 fold change (defactinib),log2 fold change (rucaparib),log2 fold change [9],log2 fold change (encorafenib),log2 fold change [10]
ACP1 isoform 2 (UniProt P24666),0.034,0.055,0.063,0.012,-0.1,-0.083,0.05,0.027,0.014,-0.07,-0.175,-0.11,0.013,0.111,0.038,-0.047,0.019,0.059,0.064,0.024
AAMP (UniProt Q13685),0.072,0.051,-0.016,-0.017,0.023,-0.016,0.011,0.001,-0.004,0.054,-0.002,0.006,-0.017,-0.049,0.022,-0.102,0.054,-0.014,-0.016,-0.009
ARL3 (UniProt P36405),0.036,0.046,0.001,-0.01,-0.001,-0.005,-0.014,0.008,-0.098,-0.018,0.021,-0.008,-0.01,-0.012,-0.025,-0.025,-0.033,-0.035,-0.022,0.022
ALDH9A1 (UniProt P49189),-0.035,0.009,0.111,-0.011,0.095,-0.005,0,-0.062,-0.015,0.016,0.005,0.032,-0.088,-0.019,0.016,-0.008,-0.014,-0.041,0.023,-0.058
ARL1 (UniProt P40616),0.072,-0.113,0.023,0.028,0.014,-0.05,0.025,0.032,-0.157,0.059,0.117,-0.049,-0.068,0.031,-0.017,0.03,-0.012,0.058,0.117,-0.178
ARMC10 (UniProt Q8N2F6),-0.062,-0.333 (active),0.075,0.022,-0.017,-0.008,0.062,0.015,0.002,-0.044,0.012,-0.123,0.002,0.109,0.079,-0.03,0.157,0.006,0.142,-0.049
BMP2K (UniProt Q9NSY1),0.13,0.115,-0.02,-0.053,0.269,0.023,-0.058,-0.044,0.008,0.656 (active),0.071,0.023,0.088,0.015,0.183,0.179,0.064,-0.029,-0.069,-0.012
ATP5IF1 (UniProt Q9UII2),-0.149,0.141,-0.078,-0.041,0.021,0.013,-0.13,-0.02,-0.04,0.037,-0.111,0.111,0.013,-0.039,-0.014,0.046,-0.011,0.011,-0.063,-0.244 (active)
ATP7B (UniProt P35670),-0.03,-0.043,0.06,0.103,0.061,-0.031,0.024,0.069,0.034,0.009,0.069,0.005,-0.085,0.01,-0.019,-0.011,-0.044,0.005,0.052,-0.021
ACBD6 (UniProt Q9BR61),-0.032,-0.473 (active),0.103,0.05,0.01,-0.11,0.141,0.363,-0.099,0.046,-0.129,-0.115,-0.076,0.196,0.067,-0.112,-0.061,0.006,0.098,-0.047
AGPAT1 (UniProt Q99943),-0.032,-0.243 (active),0.015,-0.056,-0.007,-0.006,0.032,-0.011,-0.102,0.315 (active),-0.009,0.045,0.002,-0.004,0.074,-0.079,-0.109,-0.011,0.039,0.003
BAP1 (UniProt Q92560),-0.037,0.13,0,-0.092,-0.019,0.101,-0.093,0.021,0.047,0.055,-0.091,0.089,0.053,0.042,-0.1,0.09,0.037,0.061,0.014,-0.017
ALDH9A1 isoform 3 (UniProt P49189),0,-0.003,-0.048,0.011,0.003,-0.025,-0.01,-0.004,-0.065,-0.027,-0.019,0.01,-0.007,-0.024,0.05,-0.024,-0.054,-0.009,-0.016,-0.005
ADH5 (UniProt P11766),0.01,0.02,-0.024,-0.016,0.043,-0.001,-0.01,0.026,-0.052,-0.02,0.04,0.03,0.011,-0.025,-0.025,-0.014,-0.066,-0.025,-0.006,0.002
AHSA1 (UniProt O95433),-0.085,-0.228 (active),0.038,0.023,0,-0.052,0,0.027,-0.06,0.038,0.022,0.014,-0.039,-0.003,0,-0.061,-0.084,0.011,0.02,-0.008
